This is a sample that favours compounds with a hit; in the whole collection about 5.4% have one here.
HSF1 inhib = HSF1 inhibition; NIH3T3-HGL HSE-luciferase, MG132-induced, luminescence 8 h; hits give low values; activity change, negative = inhibition, % at 7.5 µM (by protocol); 300,000 compounds, 0.77% hits;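 active = more than half of replicate wells show activity change below -50%, luminescence cut by over half; inconclusive = some wells, but at most half, below -50%; inactive = no replicate well below -50%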;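 also: luciferase reports HSF-1 transcriptional activity via heat shock element; 0% = median of DMSO wells and -100% = zero luminescence signal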
AHR act = activators of human aryl hydrocarbon receptor. P35869. activation, % at 5 µM. 320,000 compounds, 2.5% hits. AHR-responsive luciferase reporter cells, luminescence. AID 2796; in the data active = activation above about 47%;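 also: 0% = vehicle wells and 100% = reference agonist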
HSF1 activator = increases HSF-1 driven luciferase reporter signal | NIH3T3-HGL HSF-1 luciferase reporter, MG132, 8 h; 100% = twice DMSO control signal | activation, % at 9 µM | 300,000 compounds, 1.7% hits | AID 504408;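 active = mean replicate activation of at least 50% with a set share of replicates each reaching 50%; inconclusive = only one of those two conditions met; inactive = mean below 50% and too few replicates reaching it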;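 also: 0% = median of the neutral control wells and 100% = twice that signal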
FXN GAA850 act = increases GAA850 frataxin promoter reporter activity; 360,000 compounds, 0.56% hits; activation, % at 6 µM; HEK293 lucGAA850 FXN promoter luciferase reporter, 24 h; percent of 10 µM SAHA response;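 active = activation above the average of all compounds screened plus 3 SD, cutoff fixed separately per campaign, cut at about 7.5% in these data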;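 also: 0% = DMSO wells and 100% = 10 µM SAHA wells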
NR0B1 inh = inhibitors of human orphan nuclear receptor DAX1 (NR0B1); P51843; HEK293 Gal4-DAX1 luciferase reporter, luminescence; inhibition, % at 6.75 µM; 340,000 compounds, 0.99% hits; AID 504766;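 active = inhibition above the mean over all tested compounds plus 3 SD, cut at about 4.2% in these data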;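 also: 0% = DAX1-transfected cells with DMSO and 100% = empty-vector control cells with DMSO; inhibition shows as a rise in luminescence from relieved DAX1 repression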
Target sequence (P51843 207-470 limits assumed): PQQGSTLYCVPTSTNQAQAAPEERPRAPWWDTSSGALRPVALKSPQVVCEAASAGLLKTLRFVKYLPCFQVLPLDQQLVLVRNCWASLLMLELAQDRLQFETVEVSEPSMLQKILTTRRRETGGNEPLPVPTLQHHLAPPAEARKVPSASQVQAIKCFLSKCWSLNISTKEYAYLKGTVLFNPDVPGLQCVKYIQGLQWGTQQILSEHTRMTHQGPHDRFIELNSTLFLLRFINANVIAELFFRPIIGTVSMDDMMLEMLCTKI
Numbers without * were called inactive; ? = inconclusive; · = not tested or not shown.

SMILES	HSF1 inhib	AHR act	HSF1 activator	FXN GAA850 act	NR0B1 inh
CCCN=C(Nc1ccc(Cl)cc1)c1cccnc1	-3.6	118.1*	-15.5	1.1	-0.2
COc1cccc(C2=Nn3c(nnc3-c3ccccc3O)SC2)c1	2.0	57.6*	11.1	2.4	0.2
COc1ccc(-c2ccnc(-c3ccc(O)cc3)n2)cc1	16.5	4.6	28.5	-1.1	-1.7
Cc1cccc(NC(=O)COc2ccc(Br)cc2)n1	22.9	77.6*	19.2	0.9	1.0
O=C(N/N=C/c1ccccn1)c1sc2ccccc2c1Cl	-11.4	8.8	-21.2	13.0*	-0.3
O=C(NCCc1ccccc1)C1CCC(CNS(=O)(=O)c2ccc(F)cc2)CC1 (stereo not given)	3.3	2.4	-22.3	1.1	0.7
COC(=O)c1ccccc1NC(=O)c1ccnn1C	-5.6	-0.3	-9.0	2.3	-1.1
CCc1cc(-c2nnn(CCC3COCCO3)c2CC)cc(CC)c1-c1cn(CCc2c[nH]c3ccccc23)nn1 (stereo not given)	·	·	·	2.8	-0.4
CCOC(=O)C1C(=O)OC(C)(C)C1C(C)C(=O)c1ccc(C)cc1 (stereo not given)	-52.1*	-0.7	-59.2	-1.9	-0.9
O=S1(=O)N=C(N/N=C/c2cccs2)c2ccccc21	-4.6	1.7	5.9	0.1	4.5*
C#CC1(NC(=S)Nc2cccc(OC)c2)CCCCC1	·	·	·	-0.9	1.6
CCC(C)N(C(=O)COC(=O)CNC(=O)c1sc2ccccc2c1Cl)C1CCS(=O)(=O)C1 (stereo not given)	8.8	1.7	5.1	2.4	0.3
Cc1[nH]nc(SCC(=O)NCc2ccc(Cl)cc2)c1[N+](=O)[O-]	-6.0	1.1	-14.8	0.3	1.9
C/C=C1\COC(C(=O)NCc2ccccc2)(C(F)(F)F)C=C1C=C(C)C (stereo not given)	135.3	-0.3	152.7*	-1.3	0.3
CC1CN(CC(=O)Nc2ccc([N+](=O)[O-])cc2Br)CC(C)O1 (stereo not given)	4.3	-5.1	-6.3	-0.1	-0.3
NS(=O)(=O)c1ccc(CCNc2ncnc3sccc23)cc1	5.8	-8.6	23.9	-0.9	-3.4
Cc1cc(C(=O)CSc2nnc(-c3cccs3)o2)c(C)n1-c1ccccc1	-73.1*	6.1	-76.2	-12.2	-3.5
Cc1c(Cl)cccc1NC(=O)c1cccc(OC(F)F)c1	-71.5*	20.4	-77.1	-0.3	-0.3
O=C(CN1CCOc2ccccc21)NC1CCN(Cc2ccccc2)CC1	-15.1	15.2	-0.6	-0.7	0.6
CNc1cncc(-c2cccc(C(=O)N(C)C)c2)n1	·	·	·	1.5	·
O=C(/C=C/c1ccc(O)cc1)c1ccc(O)cc1O	55.0	65.5*	?	0.8	-1.2
CCOc1cccc(C(=O)Nc2nnc(-c3ccco3)s2)c1	·	48.2*	·	-0.4	-1.4
COC(=O)c1cn[nH]c1NC(=S)Nc1ccc(C)cc1Cl	-22.7	2.3	-32.1	1.8	0.0
COc1ccc(C2N(c3ccc(F)cc3)C(=O)C3CCCN32)cc1 (stereo not given)	-6.1	0.4	-8.0	0.3	5.2*
CCCC(=O)N/C(N)=N/c1nc2ccccc2o1	29.0	1.0	45.2	3.4	2.1
SMILES	HSF1 inhib	AHR act	HSF1 activator	FXN GAA850 act	NR0B1 inh
Cc1cccc(OCC(=O)N/N=C\c2cn(C)c3ccccc23)c1	4.2	72.3*	2.8	-0.5	1.5
Cc1ccc(C(=O)OCc2nnc(-c3ccccc3)o2)cc1S(=O)(=O)N1CCOCC1	3.9	-0.4	10.1	1.7	-0.8
Cc1ccnc(NC(=O)c2ccc([N+](=O)[O-])s2)c1	48.4	3.8	69.7*	3.7	-0.6
O=C(O)c1ccc(N/N=C/c2ccc(C(F)(F)F)cc2)cc1	-66.4*	-6.4	-68.2	-4.4	-4.0
CN1C(=O)C2(c3ccccc31)N(C)CC(c1ccccc1)C21SC(=S)N(Cc2ccco2)C1=O (stereo not given)	1.5	0.3	6.5	-1.1	0.1
CCCOc1ccc(C2c3c(oc4cc(C)c(C)cc4c3=O)C(=O)N2CCCN(C)C)cc1 (stereo not given)	4.6	0.8	-4.6	0.2	6.7*
COc1ccc(OCc2cc(C(=O)N(C)CCC3CCOCC3)no2)c(Cl)c1	37.9	8.1	77.4*	2.6	1.1
Cc1ccc2c(c1)COc1c3ccc(C(=O)NCC4CC4)cc3nn1-2	21.5	-8.3	24.4	2.1	-0.7
Cc1onc(-c2c(F)cccc2Cl)c1C(=O)Nc1cccc(S(=O)(=O)NC2=NCCC2)c1	-1.3	1.0	-10.6	-0.1	0.9
O=C(CN1CCOc2ccccc21)NC1CCCCCCC1	16.4	0.4	30.5	3.2	4.8*
Cc1cc(C(=O)Nc2ccc(F)cc2)c2ccccc2n1	2.6	56.2*	2.4	2.8	0.5
O=c1[nH]c2ccccc2n1C1CCCCC1	-3.9	-0.7	2.1	-0.5	6.1*
Cc1ccc2c(c1)c(C1=c3ccccc3=NC1=O)c(O)n2C	124.9	66.0*	194.6*	4.0	1.8
COc1ccc(Br)cc1CNC(=O)CCN1C(=O)COc2ccccc21	-67.5*	13.0	-74.5	-1.3	1.3
COc1ccc(/C=C/C(=O)c2ccncc2)c2ccccc12	12.6	52.7*	-1.3	1.4	-2.0
COc1cccc(C2N(c3ccc(Cl)cc3)C(=O)C3CCCN32)c1 (stereo not given)	1.2	12.1	-3.5	0.7	6.4*
CCN(CC)c1ccc2c(Cl)c(Br)c(=O)oc2c1	279.9	53.2*	325.6*	-4.4	-1.6
CCCN1CCC2(CC1)C(C#N)=C(N)Oc1c2sc2nc(C)cc(C)c12	-4.5	61.1*	-11.4	0.6	1.1
Cc1cc(C(=O)N/N=C/c2cc(Br)ccc2OC(=O)c2ccc(Br)cc2)n[nH]1	10.3	50.3*	32.9	·	·
CCn1c(/C=C/c2c(C)[nH]c3ccccc23)nc2ccccc2c1=O	1.2	64.6*	6.5	2.6	0.2
Cc1cccc(NC(=O)c2cc(-c3cc(C)ccc3O)n[nH]2)c1	55.2	-3.0	103.6*	6.3	3.4
COc1ccc(-c2nc(SCC(=O)NCc3ccco3)c(-c3ccccc3)[nH]2)cc1OC	2.6	28.5	-0.6	-5.0	-1.3
COc1cccc(OC)c1-c1nn2c(-c3cc(-c4ccccc4)n[nH]3)nnc2s1	-1.4	94.0*	9.1	0.1	-0.9
Cc1cc(C)c2cc(C(=O)Nc3ccc(C)c(F)c3)[nH]c2c1	2.4	·	1.6	0.4	1.0
C=CCn1c(-c2ccc(OC)cc2)csc1=Nc1c(C)n(C)n(-c2ccccc2)c1=O	3.8	1.4	3.6	-2.8	-1.4
COc1ccc(C)cc1NC(=O)Nc1ccc2c(c1)CCC2	0.2	77.3*	10.8	-0.2	-0.5
CCn1c(=O)c(C(=O)NCc2ccc(F)cc2)c(O)c2ccccc21	-8.0	16.7	6.2	-0.6	4.7*
O=C(O)CCCCCNc1nc(-c2ccccc2)nc2ccccc12	-4.5	6.1	0.4	0.3	-0.5
CN(C)c1ccc(N=C/C=C2/N(C)c3ccccc3C2(C)C)cc1	-17.5	·	-18.4	-5.1	2.0

Assay outcomes as filed in PubChem.
